About 8,800 targets were measured; listed, in parts, are those with a hit and a random draw of the rest. About 0.5% of all pairs of compound and target were hits.
Legend:
Assay in all cases: log2 fold change, soluble protein after heating vs DMSO (PISA); higher = thermal stabilisation; K562 lysate, 10 uM; active = over 0.2 and 3.5 SD of the protein, either way, in both replicates (recomputed)
lapatinib = compound: CS(=O)(=O)CCNCc1ccc(-c2ccc3ncnc(Nc4ccc(OCc5cccc(F)c5)c(Cl)c4)c3c2)o1 [lapatinib]
In short: (§1)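 Thermal stability, expressed as log-two fold change relative to solvent controls, is given from duplicates. Crude K562 extract in PBS pH 7.4 with 1 mM MgCl2, at 1 mg/mL protein, was treated with 10 μM compound for 30 min and heated in aliquots for 3 min across 48°C-58°C. After pooling, adjustment to 0.5% NP-40 at 4°C and centrifugation at 21,000xg for 90 min, supernatant protein was measured by TMTpro 16plex LC-MS/MS with channel sums equalised.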

pictilisib = compound: CS(=O)(=O)N1CCN(Cc2cc3nc(-c4cccc5[nH]ncc45)nc(N4CCOCC4)c3s2)CC1 [pictilisib]
In short: as §1

crizotinib = compound: C[C@@H](Oc1cc(-c2cnn(C3CCNCC3)c2)cnc1N)c1c(Cl)ccc(F)c1Cl [crizotinib]
In short: as §1

[1] = compound: C[C@H](C1=CC=C(C=C1)C(=O)NC2=C3C=CNC3=NC=C2)N
In short: as §1

duvelisib = compound: C[C@H](Nc1ncnc2nc[nH]c12)c1cc2cccc(Cl)c2c(=O)n1-c1ccccc1 [duvelisib]
In short: as §1

gandotinib = compound: Cc1cc(Nc2cc(CN3CCOCC3)c3nc(C)c(Cc4ccc(Cl)cc4F)n3n2)n[nH]1 [gandotinib]
In short: as §1

tozasertib = compound: Cc1cc(Nc2cc(N3CCN(C)CC3)nc(Sc3ccc(NC(=O)C4CC4)cc3)n2)n[nH]1 [tozasertib]
In short: as §1

doramapimod = compound: Cc1ccc(-n2nc(C(C)(C)C)cc2NC(=O)Nc2ccc(OCCN3CCOCC3)c3ccccc23)cc1 [doramapimod]
In short: as §1

bafetinib = compound: Cc1ccc(NC(=O)c2ccc(CN3CC[C@H](N(C)C)C3)c(C(F)(F)F)c2)cc1Nc1nccc(-c2cncnc2)n1 [bafetinib]
In short: as §1

[2] = compound: Cc1cccc(CC(=O)N2CCc3c2ccc(-c2cn(C)c4ncnc(N)c24)c3F)n1
In short: as §1

nilotinib = compound: Cc1cn(-c2cc(NC(=O)c3ccc(C)c(Nc4nccc(-c5cccnc5)n4)c3)cc(C(F)(F)F)c2)cn1 [nilotinib]
In short: as §1

[3] = compound: Cc1nc(Nc2n[nH]c3c2CN(C(=O)N[C@H](CN(C)C)c2ccccc2)C3(C)C)c2sccc2n1
In short: as §1

dasatinib = compound: Cc1nc(Nc2ncc(C(=O)Nc3c(C)cccc3Cl)s2)cc(N2CCN(CCO)CC2)n1 [dasatinib]
In short: as §1

[4] = compound: Cc1ncc(-c2ccnc(Nc3ccc(S(C)(=O)=O)cc3)n2)n1C(C)C
In short: as §1

[5] = compound: Cn1cc(-c2ccc3c(c2)CCN3C(=O)Cc2cccc(C(F)(F)F)c2)c2c(N)ncnc21
In short: as §1

quisinostat = compound: Cn1cc(CNCC2CCN(c3ncc(C(=O)NO)cn3)CC2)c2ccccc21 [quisinostat]
In short: as §1

tipifarnib = compound: Cn1cncc1[C@@](N)(c1ccc(Cl)cc1)c1ccc2c(c1)c(-c1cccc(Cl)c1)cc(=O)n2C [tipifarnib]
In short: as §1

[6] = compound: NC(=O)Nc1cc(-c2cccc(F)c2)sc1C(=O)N[C@H]1CCCNC1
In short: as §1

[7] = compound: NC(=O)c1cnc(N[C@@H]2CCCC[C@@H]2N)nc1Nc1cccc(-n2nccn2)c1
In short: as §1

[8] = compound: NC1(c2ccc(-c3nc4ccn5c(=O)[nH]nc5c4cc3-c3ccccc3)cc2)CCC1
In short: as §1

Measured: log2 fold change

ATP5PF isoform 2 (UniProt P18859)
Chain of UniProt P18859 (P18859 whole entry, looked up): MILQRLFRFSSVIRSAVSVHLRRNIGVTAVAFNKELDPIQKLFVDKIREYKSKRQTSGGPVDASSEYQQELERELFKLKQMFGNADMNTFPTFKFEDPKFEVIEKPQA
inactive: lapatinib 0.04 | pictilisib -0.088 | crizotinib 0.054 | duvelisib -0.021 | gandotinib -0.185 | tozasertib -0.018 | doramapimod -0.083 | bafetinib 0.221 | [2] -0.19 | nilotinib 0.059 | [3] 0.046 | dasatinib 0.026 | [4] 0.164 | [5] -0.013 | quisinostat 0.11 | tipifarnib 0.066 | [6] -0.058 | [7] -0.029 | [8] -0.051
active: [1] 0.591

CDKN1B (UniProt P46527)
Chain of UniProt P46527 (P46527 whole entry, looked up): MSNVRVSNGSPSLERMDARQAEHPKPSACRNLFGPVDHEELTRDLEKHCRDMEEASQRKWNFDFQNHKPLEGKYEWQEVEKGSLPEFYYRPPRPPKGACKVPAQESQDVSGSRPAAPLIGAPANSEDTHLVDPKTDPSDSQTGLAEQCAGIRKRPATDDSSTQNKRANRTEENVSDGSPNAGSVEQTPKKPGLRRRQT
active: quisinostat 0.393
inactive: lapatinib 0.083 | pictilisib -0.043 | crizotinib 0.139 | [1] 0.047 | duvelisib -0.06 | gandotinib -0.161 | tozasertib -0.005 | doramapimod -0.04 | bafetinib -0.106 | [2] -0.059 | dasatinib 0.021 | [5] 0.034 | [6] -0.122 | [7] -0.035 | [8] 0.045

BCR (UniProt P11274)
Chain of UniProt P11274 (P11274 whole entry, looked up): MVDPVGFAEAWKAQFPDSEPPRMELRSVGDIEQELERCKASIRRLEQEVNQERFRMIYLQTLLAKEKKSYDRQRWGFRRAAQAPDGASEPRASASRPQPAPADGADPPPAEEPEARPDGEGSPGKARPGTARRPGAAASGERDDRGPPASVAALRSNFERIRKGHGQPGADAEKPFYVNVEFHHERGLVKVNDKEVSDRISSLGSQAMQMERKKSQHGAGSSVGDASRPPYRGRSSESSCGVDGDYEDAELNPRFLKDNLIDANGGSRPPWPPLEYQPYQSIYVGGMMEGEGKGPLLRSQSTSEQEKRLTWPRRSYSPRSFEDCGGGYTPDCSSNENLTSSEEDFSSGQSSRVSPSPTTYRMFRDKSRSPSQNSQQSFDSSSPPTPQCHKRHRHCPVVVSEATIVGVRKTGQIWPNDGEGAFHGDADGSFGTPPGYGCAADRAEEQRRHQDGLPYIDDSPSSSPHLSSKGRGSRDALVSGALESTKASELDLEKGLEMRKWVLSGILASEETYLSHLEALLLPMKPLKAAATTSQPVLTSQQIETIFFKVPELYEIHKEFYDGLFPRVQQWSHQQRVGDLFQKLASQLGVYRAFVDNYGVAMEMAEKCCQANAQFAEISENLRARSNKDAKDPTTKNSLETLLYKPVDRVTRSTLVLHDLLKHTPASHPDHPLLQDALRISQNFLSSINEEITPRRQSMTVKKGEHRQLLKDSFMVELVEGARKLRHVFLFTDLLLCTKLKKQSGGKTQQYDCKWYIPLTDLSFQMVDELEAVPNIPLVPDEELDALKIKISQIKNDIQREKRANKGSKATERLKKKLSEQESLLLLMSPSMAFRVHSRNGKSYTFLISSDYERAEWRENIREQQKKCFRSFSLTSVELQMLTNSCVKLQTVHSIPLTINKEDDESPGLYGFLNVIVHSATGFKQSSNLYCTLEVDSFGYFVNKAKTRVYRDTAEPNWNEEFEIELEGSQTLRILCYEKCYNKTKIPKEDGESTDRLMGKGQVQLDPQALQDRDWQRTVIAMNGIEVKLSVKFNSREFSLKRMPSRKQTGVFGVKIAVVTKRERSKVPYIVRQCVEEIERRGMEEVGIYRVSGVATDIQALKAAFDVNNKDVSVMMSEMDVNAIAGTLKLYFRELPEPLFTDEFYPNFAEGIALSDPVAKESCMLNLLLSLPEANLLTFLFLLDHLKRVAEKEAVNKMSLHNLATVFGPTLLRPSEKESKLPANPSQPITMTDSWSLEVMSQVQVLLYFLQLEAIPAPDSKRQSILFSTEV
inactive: lapatinib -0.02 | pictilisib -0.032 | crizotinib 0.034 | [1] -0.064 | duvelisib -0.049 | gandotinib -0.013 | tozasertib 0.031 | doramapimod -0.047 | bafetinib 0.019 | [2] 0.1 | nilotinib 0.108 | [3] 0.021 | dasatinib 0.043 | [4] -0.017 | [5] -0.018 | quisinostat -0.044 | tipifarnib -0.015 | [7] 0.028 | [8] 0.016

ATXN2 (UniProt F8WB05)
inactive: lapatinib 0.06 | pictilisib 0.005 | crizotinib -0.023 | [1] 0.087 | duvelisib -0.065 | gandotinib -0.028 | tozasertib 0.043 | doramapimod -0.12 | bafetinib 0.045 | [2] 0.001 | dasatinib 0.035 | [5] -0.058 | quisinostat -0.208 | [6] -0.025 | [7] 0.025 | [8] -0.394

CHD5 (UniProt Q8TDI0)
inactive: lapatinib 0.028 | pictilisib 0.007 | crizotinib -0.03 | [1] 0 | duvelisib -0.056 | gandotinib 0.001 | tozasertib -0.074 | doramapimod 0.034 | bafetinib -0.042 | [2] -0.002 | nilotinib -0.007 | [3] 0.021 | dasatinib 0.038 | [4] -0.022 | [5] 0.007 | quisinostat -0.082 | tipifarnib 0.005 | [6] 0.02 | [7] -0.019 | [8] 0.01

ATE1 (UniProt O95260)
Chain of UniProt O95260 (O95260 whole entry, looked up): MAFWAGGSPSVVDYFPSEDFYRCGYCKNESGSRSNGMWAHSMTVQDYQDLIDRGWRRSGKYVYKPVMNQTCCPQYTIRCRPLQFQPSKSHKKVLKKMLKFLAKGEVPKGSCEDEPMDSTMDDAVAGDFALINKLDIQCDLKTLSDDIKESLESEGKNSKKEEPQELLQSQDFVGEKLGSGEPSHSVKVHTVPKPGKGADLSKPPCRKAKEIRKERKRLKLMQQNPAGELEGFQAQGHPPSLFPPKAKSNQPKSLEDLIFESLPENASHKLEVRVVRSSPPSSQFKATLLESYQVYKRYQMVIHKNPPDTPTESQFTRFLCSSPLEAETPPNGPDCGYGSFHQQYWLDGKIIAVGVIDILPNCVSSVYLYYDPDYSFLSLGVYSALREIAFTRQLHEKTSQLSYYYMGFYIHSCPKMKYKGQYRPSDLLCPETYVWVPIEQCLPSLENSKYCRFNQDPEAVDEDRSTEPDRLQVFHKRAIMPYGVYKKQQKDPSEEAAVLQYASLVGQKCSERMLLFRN
inactive: lapatinib -0.03 | pictilisib -0.047 | crizotinib -0.068 | [1] 0.032 | gandotinib -0.019 | doramapimod 0.043 | bafetinib -0.039 | [2] 0.009 | quisinostat 0.019 | [6] -0.093 | [7] 0.026

CDK11A (UniProt Q9UQ88)
Chain of UniProt Q9UQ88 (Q9UQ88 whole entry, looked up): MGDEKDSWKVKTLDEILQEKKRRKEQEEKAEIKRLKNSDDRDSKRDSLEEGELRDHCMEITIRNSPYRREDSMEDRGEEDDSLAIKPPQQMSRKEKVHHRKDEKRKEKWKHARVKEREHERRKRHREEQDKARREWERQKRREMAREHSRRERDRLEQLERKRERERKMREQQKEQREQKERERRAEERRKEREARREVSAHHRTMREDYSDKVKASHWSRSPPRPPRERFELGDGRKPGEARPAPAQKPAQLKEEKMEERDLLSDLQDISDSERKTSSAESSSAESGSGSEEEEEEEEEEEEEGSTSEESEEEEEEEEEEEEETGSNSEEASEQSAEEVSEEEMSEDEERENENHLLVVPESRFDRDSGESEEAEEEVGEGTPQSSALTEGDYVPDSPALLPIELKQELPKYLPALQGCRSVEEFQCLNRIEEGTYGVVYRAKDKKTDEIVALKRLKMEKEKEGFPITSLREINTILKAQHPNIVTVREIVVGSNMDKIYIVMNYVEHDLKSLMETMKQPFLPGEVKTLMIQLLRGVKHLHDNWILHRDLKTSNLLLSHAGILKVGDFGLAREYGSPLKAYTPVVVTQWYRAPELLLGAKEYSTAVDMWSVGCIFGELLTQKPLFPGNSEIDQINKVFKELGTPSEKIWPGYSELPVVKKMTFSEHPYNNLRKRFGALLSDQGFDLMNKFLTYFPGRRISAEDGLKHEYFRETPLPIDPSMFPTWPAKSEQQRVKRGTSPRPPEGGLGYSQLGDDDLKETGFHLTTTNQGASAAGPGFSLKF
inactive: lapatinib 0.104 | pictilisib -0.02 | crizotinib 0.092 | [1] 0.049 | duvelisib -0.003 | gandotinib 0.122 | doramapimod -0.072 | bafetinib -0.033 | [2] -0.093 | nilotinib -0.007 | [3] 0.053 | dasatinib -0.016 | [4] 0.085 | [5] -0.001 | quisinostat -0.031 | tipifarnib -0.029 | [6] 0.035 | [7] -0.029 | [8] -0.034

CFDP1 (UniProt Q9UEE9)
Chain of UniProt Q9UEE9 (Q9UEE9 whole entry, looked up): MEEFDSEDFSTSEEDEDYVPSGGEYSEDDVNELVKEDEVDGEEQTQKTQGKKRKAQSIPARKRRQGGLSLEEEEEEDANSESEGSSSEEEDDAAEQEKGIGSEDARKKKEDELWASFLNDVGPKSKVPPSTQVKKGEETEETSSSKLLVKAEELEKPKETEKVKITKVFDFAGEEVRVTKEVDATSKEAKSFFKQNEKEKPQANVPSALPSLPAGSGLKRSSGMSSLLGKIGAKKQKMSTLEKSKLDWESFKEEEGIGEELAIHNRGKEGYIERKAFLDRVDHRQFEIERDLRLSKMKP
inactive: lapatinib -0.018 | pictilisib 0.008 | crizotinib -0.052 | duvelisib 0.006 | gandotinib 0.066 | tozasertib -0.032 | doramapimod 0.041 | bafetinib 0.07 | [2] 0.091 | nilotinib -0.008 | [3] 0.051 | dasatinib 0.029 | [4] 0.035 | [5] 0.009 | quisinostat -0.102 | tipifarnib 0.013 | [6] -0.038 | [7] -0.013 | [8] -0.026
active: [1] -0.288

C18orf25 isoform 2 (UniProt Q96B23)
Chain of UniProt Q96B23 (Q96B23 whole entry, looked up): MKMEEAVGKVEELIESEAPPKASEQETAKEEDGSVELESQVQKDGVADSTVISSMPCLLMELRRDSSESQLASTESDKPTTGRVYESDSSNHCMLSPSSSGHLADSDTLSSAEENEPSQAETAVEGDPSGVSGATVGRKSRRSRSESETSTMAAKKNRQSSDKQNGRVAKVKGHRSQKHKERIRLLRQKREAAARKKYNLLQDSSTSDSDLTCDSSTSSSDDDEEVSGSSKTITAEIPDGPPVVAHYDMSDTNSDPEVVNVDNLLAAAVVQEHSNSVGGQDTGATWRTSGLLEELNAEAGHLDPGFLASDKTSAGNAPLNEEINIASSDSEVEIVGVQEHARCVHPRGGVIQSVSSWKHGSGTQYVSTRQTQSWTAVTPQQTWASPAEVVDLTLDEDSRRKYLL
inactive: lapatinib -0.001 | pictilisib -0.235 | [1] -0.017 | duvelisib 0.017 | gandotinib 0.061 | tozasertib 0.001 | bafetinib -0.025 | [2] -0.021 | nilotinib -0.026 | [3] -0.115 | dasatinib -0.025 | [4] -0.291 | [5] -0.056 | tipifarnib 0.076 | [7] 0.01 | [8] -0.071

Reference: the supplement of paper PMC10849652
